For 42 sequences, binding signal results are on record in PMC7819943, “Rice protein-binding microarrays: a tool to detect cis-acting elements near promoter regions in rice”.

The full ranking holds about 68,000 sequences; the median of “fluorescence intensity (a.u.)” is about 9,100, and the highest 2% start at about 16,000. The sample as a whole holds a higher share of the highest values than the screen did.

OsWRKY34, sequence (Q0JBA9 entry or part of it): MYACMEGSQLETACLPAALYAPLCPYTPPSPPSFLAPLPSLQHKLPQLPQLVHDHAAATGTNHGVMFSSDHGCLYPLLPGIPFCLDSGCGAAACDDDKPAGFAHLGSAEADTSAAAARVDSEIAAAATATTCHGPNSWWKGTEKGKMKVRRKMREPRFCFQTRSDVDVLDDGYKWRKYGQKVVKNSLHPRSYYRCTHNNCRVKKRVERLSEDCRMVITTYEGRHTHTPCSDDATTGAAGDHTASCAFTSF

This assay has as its target OsWRKY34 (Oryza sativa, UniProt Q0JBA9 1-250). The experiment in a line: protein-binding microarray (RPBM); PBS, 2% BSA, 51.3 ng/ul salmon testes DNA, 50 uM zinc acetate, 200 nM TF, 25 C, 1 h; high values mean tight binding. The conditions noted are these: protein: recombinant; tags: N-terminal polyhistidine and DsRed monomer fusion (pET32a); label: CyDye5-dUTP incorporated in the synthesized complementary strand; 3' TTTTT single-stranded linker to array surface; dsDNA, one strand shown. The method, boiled down: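 Binding signal is defined as the fluorescence intensity of each feature in arbitrary units, read on an Axon 4000B scanner. Transcription factors with N-terminal polyhistidine and DsRed fusions came from E. coli BL21-CodonPlus and were purified on Ni–NTA. They were incubated at 200 nM for 1 h at 25 °C on a custom Agilent array that had been made double-stranded with Cy5-dUTP, with 50 µM zinc acetate present, and the array was washed.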
Turning to “GTCCTGCTGCTTCCGCCGCCGCCACCGTCCTGCTGCTTCCCGGAGTCACCTAGTGCAG”, the binding signal was 9500 fluorescence intensity (a.u.). Consider “GGCCTATATATAACCATTGCTGTTGCCCTAAGAATGAATGCGGAGTCACCTAGTGCAG”, for which the binding signal is 9380 fluorescence intensity (a.u.). As to “CAGGGCCATGTTCGCTGATACATTGTGTTGGATTGCACTGCGGAGTCACCTAGTGCAG”, the binding signal is 8030 fluorescence intensity (a.u.).

For “CTAGGACATCATTTTGTTTGTCGTGTGTGCGCAACTGTTTCGGAGTCACCTAGTGCAG”, the binding signal was 8160 fluorescence intensity (a.u.). Regarding “GTTAGGGTTTTTTTTATTTTTCGATTTTTTTTGTGTTTTTCGGAGTCACCTAGTGCAG”, the binding signal is 12000 fluorescence intensity (a.u.).

For the sequence “CTTTTGCAACTCAAGCTACTATATCTATGATGGCATCTGACGGAGTCACCTAGTGCAG”, the binding signal is 8400 fluorescence intensity (a.u.).

In the case of “CTGTATTATGGTGCTTTCACATTTTTTTTCTAGTCTGCCACGGAGTCACCTAGTGCAG”, the binding signal is 8370 fluorescence intensity (a.u.). With “GGGTGAGTGCGCGTGCGTTGTGAGTGTTTGTATTGTACTGCGGAGTCACCTAGTGCAG”, the binding signal was 9790 fluorescence intensity (a.u.). On to “CTCCGTTTTCACCCCTATGTATAGTTTATATGTAAATTGCCGGAGTCACCTAGTGCAG”, for which the binding signal is 8830 fluorescence intensity (a.u.). Consider “AAGTGGGTGAGTCCAATAGGTGTGCACGTGAGGGGAGGGGCGGAGTCACCTAGTGCAG”, for which the binding signal was 10500 fluorescence intensity (a.u.).

As to “ATCTCCGGCGTTTTTCAACCGTATGGCAATGATCATCCTTCGGAGTCACCTAGTGCAG”, the binding signal was 11100 fluorescence intensity (a.u.). For “GTAGTAGGGGAGGAGTGTATCTAGTAGTATAGGGAGGGAGCGGAGTCACCTAGTGCAG”, the binding signal was 13000 fluorescence intensity (a.u.). With “AGGACACCTTAGCATTCAGCCATCTTATTTCTCTGTATTACGGAGTCACCTAGTGCAG”, the binding signal is 9420 fluorescence intensity (a.u.). In the case of “AATCTAACATGGATTTGCGCACACACTTGTCGTAACGTACCGGAGTCACCTAGTGCAG”, the binding signal is 9480 fluorescence intensity (a.u.). As for “GCTCCTCGTCGCCACCGATCCCCGCCGCCGGCTTGCCTCACGGAGTCACCTAGTGCAG”, the binding signal is 9340 fluorescence intensity (a.u.).

On to “TCTGCGCTCCCGCATGCCGGCCGCTGAATCATCGTCAATCCGGAGTCACCTAGTGCAG”, for which the binding signal was 9000 fluorescence intensity (a.u.).

In the case of “AAGGCTTATCACTTCGATTTTTATTTTAGTCCTTGTACTTCGGAGTCACCTAGTGCAG”, the binding signal is 8460 fluorescence intensity (a.u.). Next, “CGCACCACCACCACCATTTCCACGCCCCTCTCTCCATTCCCGGAGTCACCTAGTGCAG”: 8680 fluorescence intensity (a.u.).

As for “AGGGAGCCTATTTTAATGTATGACACCGTTGACTTTTTTGCGGAGTCACCTAGTGCAG”, the binding signal was 19200 fluorescence intensity (a.u.).

Take “CAAACTTCTAATTTTTCCGTCACATCAAATGTTTGGATATCGGAGTCACCTAGTGCAG”: the binding signal is 34900 fluorescence intensity (a.u.). With “TTTGTTTTTTTTGCTTATTTAGTTTTTTTTTCAGCTTTTTCGGAGTCACCTAGTGCAG”, the binding signal was 17300 fluorescence intensity (a.u.). On to “CCCGTCGATCCACCGCGGGGACAAGCTCTAGATCTCTCTCCGGAGTCACCTAGTGCAG”, for which the binding signal is 8440 fluorescence intensity (a.u.). On to “CTCGTGGTCAAATCTGAATATCCGATACTTCCGTTTCAAACGGAGTCACCTAGTGCAG”, for which the binding signal was 8300 fluorescence intensity (a.u.). “GTGCCACTCTGTCTCTTCCGTCCATAGCGCCGTCGTCTTCCGGAGTCACCTAGTGCAG”: the binding signal is 17300 fluorescence intensity (a.u.).

For the sequence “CTCTCGCGCGAGATGTCCGTGACTCTCTTTTCGTTTACACCGGAGTCACCTAGTGCAG”, the binding signal is 8420 fluorescence intensity (a.u.). As for “GTGTTTGGTTGGGTAATTTTGCAGGTGTTGCTCGTCAATTCGGAGTCACCTAGTGCAG”, the binding signal was 10200 fluorescence intensity (a.u.). As to “ACATTTCTGTTATTCCCCGCGGACAAGTCACAACTACTTCCGGAGTCACCTAGTGCAG”, the binding signal was 9830 fluorescence intensity (a.u.). With “CCAATTTTTTTTTCTCCTTTTGCTTTTTTTCATCAAGAACCGGAGTCACCTAGTGCAG”, the binding signal was 8740 fluorescence intensity (a.u.). For “GGTGTGGGGCCCACCTGCAGCCTCACATCGGCACCAGCTGCGGAGTCACCTAGTGCAG” the value was 18600 fluorescence intensity (a.u.). “TATAGGTCCCACGCTATCTCAGTCGCCACATCAGCTAAAACGGAGTCACCTAGTGCAG”: the binding signal is 8690 fluorescence intensity (a.u.).

On to “AGCCATCCGGCCGCGGCCCGTCACAGGTAACTAGTCATTTCGGAGTCACCTAGTGCAG”, for which the binding signal was 9260 fluorescence intensity (a.u.). “TCACCATCTCGACTCAGCCAATCCATTTCTAAATTTTATACGGAGTCACCTAGTGCAG”: the binding signal was 8690 fluorescence intensity (a.u.).

“ATGTTGACTCGTTTGCCTGTGTTCCTCTTGCTGCTATTCACGGAGTCACCTAGTGCAG”: the binding signal is 19200 fluorescence intensity (a.u.). For “GTTTTCTTTCTTTTTTTTTTCCACCTGTCGCACTGTACATCGGAGTCACCTAGTGCAG”, the binding signal was 11800 fluorescence intensity (a.u.).

As for “ATCAGCCTCATGCCCTTGTAGTCCATCGATCTGTCAGATCCGGAGTCACCTAGTGCAG”, the binding signal was 13300 fluorescence intensity (a.u.).

For “TCCGTTTTGCCGTTGGGCTAGCTTAGCTTGTTTTTTTTTTCGGAGTCACCTAGTGCAG”, the binding signal is 12000 fluorescence intensity (a.u.).

“GTCGTCTCATACCAATCGTGCGGCGGCGGCGGCGGGGATGCGGAGTCACCTAGTGCAG”: the binding signal was 10400 fluorescence intensity (a.u.). For “AGGGGAGAGGAGGGGAGGCGGCGCGGCGGCGAGGAGGGGACGGAGTCACCTAGTGCAG” the value was 10200 fluorescence intensity (a.u.); for “CCATCGCTGTCGCCAATTTATATTCTTTCTTAATCTCGACCGGAGTCACCTAGTGCAG”, 9220 fluorescence intensity (a.u.); for “AGAAAGCCCATTTTGCCCTTTGTGCTTCAGAACATCGAGCCGGAGTCACCTAGTGCAG”, 8020 fluorescence intensity (a.u.). Regarding “TACATACTCCTACTCCGTAGTTTGCTGCTTTGTTGGATTCCGGAGTCACCTAGTGCAG”, the binding signal was 12900 fluorescence intensity (a.u.). With “GGCCGGCGACGCTGAACGGGGTGGGGTAGTCTGCTATTTACGGAGTCACCTAGTGCAG”, the binding signal is 18000 fluorescence intensity (a.u.).
